Experimental data from PubChem BioAssay AID1272365 (Small Molecule Screening Facility, UW Madison, 2018).
Where “and” joins values, the source holds several entries; their conditions need not be identical. Equal entries are not always repeated. Out of some 430,000 compounds screened, about 2,600 (0.6%) were called active. Cut-off read from the data, not from the text of the source: active = inhibition mostly above about 37% (no sharp cut-off); inactive = mostly below about 20%. The list comes from a sample in which actives are over-represented; it also holds similar structures and randomly drawn compounds.

tested on: PriA–SSB C-terminal tail interaction (Klebsiella pneumoniae); assay: blocks PriA binding to SSB C-terminal tail, primary screen, biochemical, AlphaScreen (AID 1272365); settings: AlphaScreen SSBct-PriA binding, biotinylated peptide; at 33 µM, active compounds read high;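 for inhibition: plate controls were negative control peptide for no effect and reference peptide for full effect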

| SMILES | inhibition |
| --- | --- |
| COc1cc(NC(=O)CSc2ccc(-c3cccnc3)nn2)cc(OC)c1 | 6.7% (inactive) |
| Cc1c(NC(=O)CSc2cccc3cccnc23)c(=O)n(-c2ccccc2)n1C | 96% (active) |
| COc1ccc(NC(=O)NCc2ccc3c(c2)OCO3)c(OC)c1 | -0.59% (inactive) |
| Cc1ccc(Cn2cc(C(=O)NN)c(=O)c3ccc(F)cc32)cc1 | -0.06% (inactive) |
| COc1cccc(NC(=O)C2C(c3ccccc3)C2(Cl)Cl)c1 (stereo not drawn) | -12.2% (inactive) |
| CN(C)CC#CCNC(=O)c1c(F)cccc1Cl | -2% (inactive) |
| COc1cc(NC(=O)NCCc2ccc3c(c2)CCCN3C)cc(OC)c1 | 63% (active) |
| O=C(Nc1nnc(C2CC2)s1)c1ccccn1 | 90.3% (active) |
| Cc1ccc(NS(=O)(=O)c2ccc(F)cc2)nc1 | -0.76% (inactive) |
| O=C(Cc1nnc(-c2ccc3ncccc3c2)o1)NCc1ccc(Cl)cc1 | 2% (inactive) |
| CCOC(=O)c1c(-c2ccc(F)cc2)csc1NC(=O)CSc1n[nH]c(N)n1 | 9% (inactive) |
| Cn1nc(CNS(=O)(=O)C2CC2)cc1-c1ccco1 | -8% (inactive) |
| Cc1ccc(OCC(=O)Oc2ccccc2[N+](=O)[O-])cc1 | -0.19% (inactive) |
| C/C(=N\Nc1ccc(S(N)(=O)=O)cc1[N+](=O)[O-])c1cccs1 | inactive |
| O=C(Nc1nc2c(s1)C(=O)NCCC2)c1ccc2noc(-c3ccccc3)c2c1 | -3% (inactive) |
| c1ccc(-c2cn3c(n2)CCc2ccc4cccnc4c2-3)cc1 | 39.4% (active) |
| CCCC(=O)OCC(=O)Nc1cc(Cl)ccc1[N+](=O)[O-] | 42.6% (active) |
| Cc1ccccc1OCC(=O)NCCS(=O)(=O)N1CCN(Cc2ccccc2)CC1 | -5% (inactive) |
| O=C(c1ccc(=O)[nH]n1)N1CCCC(Cc2nc(-c3ccsc3)no2)C1 (stereo not drawn) | -8% (inactive) |
| O=C(NCc1ccco1)C(=O)Nc1c2c(nn1-c1ccc(F)cc1)CSC2 | -7% (inactive) |
| CC(C)Sc1ccc(C(=O)Nc2nc(-c3ccccn3)cs2)cc1 | 50.6% (inactive) |
| O=C(Nc1nc2c(s1)CN(Cc1ccccc1)CC2)c1cc(Cl)sc1Cl | 23% (inactive) |
| CC(=NC1CCN(Cc2ccccc2)CC1)c1c(O)[nH]c(=O)[nH]c1=O | -3% (inactive) |
| Nn1c(SCC(=O)NC2CCCCC2)nnc(CCC(=O)O)c1=O | -5% (inactive) |

| SMILES | inhibition |
| --- | --- |
| Cc1nc2nc(COc3ccccc3)[nH]n2c(=O)c1C | -10.1% (inactive) |
| Cc1ccc(/C=C/S(=O)(=O)N2CC(S(=O)(=O)c3ccc(F)cc3)C2)cc1 | -9% (inactive) |
| O=C1c2ccccc2C(=O)c2c1cccc2N1CCN(Cc2ccccc2)CC1 | 50.5% (inactive) |
| Cc1cc(C)c(S(=O)(=O)Nc2ccc3c(c2)CCCN3C(=O)c2ccco2)c(C)c1 | 0% (inactive) |
| O=C(c1ccc(OC(F)(F)F)cc1)N1CC(S(=O)(=O)C2CCCCC2)C1 | -1% (inactive) |
| O=C(Nc1nncs1)c1ccc(S(=O)(=O)NC2CC2)cc1 | 0% (inactive) and -28% (inactive) |
| O=C(Cc1ccc(F)cc1)NCCn1nc(C(F)(F)F)c2c1CCCC2 | 10% (inactive) |
| NC(=O)c1ccccc1NC(=O)c1cccn(Cc2cccc(F)c2)c1=O | 4% (inactive) |
| O=C(CN1CC(=O)Oc2ccccc21)OCC(=O)c1ccc(Cl)c(Cl)c1 | 93.6% (active) |
| Cc1ccc(Nc2ccc(NCCN)nn2)nc1 | 89% (active) |
| COc1ccc(C(=O)Nc2ccc(S(C)(=O)=O)cc2)cc1 | -8% (inactive) |
| CCCCOc1ccc(C(=O)Nc2ccc3c(c2)C(=O)N(C)C3=O)cc1 | -4% (inactive) |
| O=C(NCC(F)(F)F)C1CCN(c2cc(-n3cncn3)ncn2)CC1 | 4% (inactive) |
| Cn1cccc1CN(Cc1cccs1)C(=O)c1ccccc1S(=O)(=O)C(F)F | 20% (inactive) |
| COc1ccc(NC(=O)CCSc2ccc(C)cc2)c([N+](=O)[O-])c1 | 62% (active) |
| CCSc1ccccc1C(=O)N1CCN(c2ccc(-c3ccccn3)nn2)CC1 | 161% (active) |
| COc1ccc(C(=O)CSc2nccn(-c3ccc(C)cc3)c2=O)cc1 | 8% (inactive) |
| O=C(c1ccc(-c2cccs2)cc1)N1CC(Oc2nccs2)C1 | -9% (inactive) |
| O=C(COc1ccc(F)cc1)Nc1ccc2c(c1)N(C(=O)c1ccco1)CC2 | 0% (inactive) |
| CCOc1ccc(S(=O)(=O)NCCCn2nc(-c3ccncc3)ccc2=O)cc1 | -20% (inactive) |
| CCOc1cc(-c2nnc(NC(=O)c3cc(Cl)ccc3Cl)o2)cc(OCC)c1OCC | 0% (inactive) |
| CCOc1ccc2nc(N(Cc3ccncc3)C(=O)Cc3ccc(F)cc3)sc2c1 | 13% (inactive) |
| O=C(NCCc1ccccc1)NCCC(O)c1ccccc1 (stereo not drawn) | -6% (inactive) |
| Cc1c(S(=O)(=O)CCNC(=O)NCc2cccs2)c2ccccc2n1C | -1% (inactive) |

| SMILES | inhibition |
| --- | --- |
| CCSc1ccc(C(=O)Nc2sc(-c3ccccc3)cc2C(N)=O)cc1 | -22% (inactive) |
| Cc1c(CCOC(=O)C23CC4CC(CC(C)(C4)C2)C3)sc[n+]1Cc1ccc([N+](=O)[O-])cc1 | 39% (active) |
| CSc1ccc(-c2ccccn2)nn1 | 148% (active) |
| CCCCN(C1CCS(=O)(=O)C1)S(C)(=O)=O (stereo not drawn) | 10% (inactive) |
| O=C(c1ccccc1F)N1CCN(c2ccc(-c3cccnc3)nn2)CC1 | -8% (inactive) and -16% (inactive) |
| c1ccc(-c2ccc(N3CCNCC3)nn2)nc1 | 100% (active) |
| COC(=O)/C=C1\SC(=NNC(=O)c2ccccc2)NC1=O | -6.67% (inactive) |
| COc1ccc(OC)c(NC(=O)c2ccc(S(=O)(=O)NC3CC3)cc2)c1 | 16% (inactive) |
| O=C(c1cc(-c2cccs2)on1)N1CCC[C@H](Cc2nc(-c3ccsc3)no2)C1 | 3% (inactive) |
| O=C(NNC(=S)Nc1ccccc1)c1cccc(S(=O)(=O)N2CCOCC2)c1 | -5.79% (inactive) |
| O[C@H](COc1cccc(Oc2ccccc2)c1)CN1CCN(c2ccccc2)CC1 | 31% (active) |
| Cc1cc(NC(=O)C(C)(C)Oc2ccc(Cl)cc2)n(-c2nc3c(c(=O)[nH]2)CCC3)n1 | -1% (inactive) |
| Brc1cccc(-c2nnc3n2CCC3)c1 | -16.1% (inactive) |
| N#Cc1nc(-c2ccco2)oc1N1CCN(C(=O)c2ccccc2F)CC1 | 9% (inactive) |
| COc1cn2c(cc1=O)C(=O)N(CCNC(=O)C1(c3ccc(Cl)cc3)CCCC1)CC2 | -13% (inactive) and -15% (inactive) |
| O=c1oc2ccccc2cc1-c1nc(-c2ccncc2)n[nH]1 | 0% (inactive) |
| Cc1ccc(Cl)cc1-n1ccn(CC#N)c(=O)c1=O | -5% (inactive) |
| O=C(Nc1nncs1)c1ccccn1 | 98% (active) |
| Cc1nc(-c2cccs2)sc1CNC(=O)c1ccc(=O)[nH]c1 | 5% (inactive) |
| Oc1ccc(CN2CCCC2)c2cccnc12 | 106% (active) |
| Cc1cc(C)cc(NC(=O)N2CCN(c3ccc4nnc(C5CC5)n4n3)CC2)c1 | -16% (inactive) |
| COc1ccc(OCC(=O)NN=C(C)CC(=O)Nc2ccc(OC)cc2[N+](=O)[O-])cc1 | -8.04% (inactive) |
| COc1ccc(-n2nnc(C(=O)OCc3ccccc3C)c2C)cc1 | -5% (inactive) |
| O=C(NCCN1CCOC(c2ccccc2)C1)C1CC1 (stereo not drawn) | -7% (inactive) |

| SMILES | inhibition |
| --- | --- |
| Cn1ccc(C(=O)Nc2ccc(F)cc2)n1 | 8% (inactive) |
| CCOc1ccc(-c2cn(S(=O)(=O)c3cccc4nsnc34)nc2N)cc1 | 40.5% (active) |
| COc1ncc(Br)c2ncccc12 | -7% (inactive) |
| O=C(C1CCCC1)N1CCc2ccc(NS(=O)(=O)CCc3ccccc3)cc21 | 5% (inactive) |
| CN(C)c1ccc(/C=N\NC(=O)c2ccccc2O)cc1 | -18% (inactive) |
| NS(=O)(=O)c1ccc(NC(=O)c2cn(Cc3cccc(F)c3)nc2OCc2cccc(F)c2)cc1 | -16% (inactive) |
| O=[N+]([O-])c1ccccc1NN=Cc1cccc(O)c1O | 0.72% (inactive) |
| Cc1ccc(-c2csc(NC(=O)[C@H](C(C)C)N3C(=O)c4ccccc4C3=O)n2)cc1 | -1% (inactive) |
| c1ccc(Cc2nnc(-c3ccc4c(c3)OCCO4)o2)cc1 | -10% (inactive) |
| COC(=O)Nc1nc(CC(=O)Nc2ccccc2OC)cs1 | -13% (inactive) |
| O=C(CSc1ccc(-c2cccnc2)nn1)NCCc1ccccc1 | -2% (inactive) |
| Cc1ccc2cccc(C(=O)N3CC(S(=O)(=O)Cc4ccco4)C3)c2n1 | -1% (inactive) |
| COc1ccc(N2CCn3c(SCC(=O)Nc4ccc(OC)cc4OC)nnc32)cc1 | -12% (inactive) |
| O=C(CNc1ccc2ccccc2c1)NN=Cc1ccc(C(=O)O)cc1 | 13.8% (inactive) |
| Cc1ccc(-n2ncc3c(=O)[nH]c(-n4nc(C)cc4NC(=O)Cc4ccccc4)nc32)cc1 | -5% (inactive) |
| CC(=O)Nc1ccc(C=NNC(=O)c2cccc(S(=O)(=O)N3CCOCC3)c2)cc1 | -5.31% (inactive) |
| CS(=O)(=O)N1CCC(CNC(=O)c2ccc(OC(F)(F)F)cc2)CC1 | -25% (inactive) |
| O=C(Cc1csc(NC(=O)c2ccccc2)n1)NCc1ccccn1 | 0% (inactive) |
| Cc1ccc(SCCC(=O)Nc2cccc(Cl)c2Cl)cc1 | -17% (inactive) and -19% (inactive) |
| Cc1ccc(NC(=O)CSc2cccc3cccnc23)c(C)c1 | 79.3% (active) |
| O=S(=O)(Nc1ccc(Nc2ccc(-n3cccn3)nn2)cc1)c1ccccc1Cl | 100% (active) |
